Test results as given in PubChem BioAssay (NCI).
About 83,000 compounds went through this panel and 20% of them were active in at least one assay; those are over-represented in the sample as a whole.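 Interpretation: 100, growth as untreated; towards 0, rising growth inhibition; 0, no net growth; 0 to -100, cell death. Compounds scoring below 10 were considered active.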 Calls of active or inactive are those of the source.

tested on: SR leukemia; assay: NCI-60 one-dose screen, 48 h (100 = growth as untreated, 0 = no growth, -100 = all killed); details: 10 µM unless noted
Protocol: Growth inhibition of the SR human tumor cell line is measured as a screen for anti-cancer activity. Cells are grown in 96 well plates and exposed to the test compound for 48 hours. Compounds are tested at a single concentration, which is 10^-5 M for most compounds. The reported endpoint is percent growth (GI% or GIPRCNT), where numbers from 0 - 100% represent growth inhibition, and numbers from -100% - 0 represent cell death. For example, a value of 40 represents 60% growth inhibition. A value of 0 means no net growth occurred over the course of the experiment. A value of -40 indicates 40% of cells at the beginning of the experiment died by the end of the experiment. A value of -100 means all cells are dead at the end of the experiment.
NCI-60 Human Tumor Cell Lines Screen was performed using the standard one-dose NCI protocol, which is described in more detail at https://dtp.cancer.gov/discovery_development/nci-60/default.htm.
Compounds with GIPRCNT values below 10 were considered active. Activity score was based on GIPRCNT using the following formula: […]
Score is 0 for GIPRCNT values of 100 or above, 50 for GIPRCNT values of 0, and 100 for GIPRCNT values of -100.

SMILES | growth
Cc1ccc(-c2onc3c(=O)[nH]nc(-c4ccccc4)c23)cc1 | 28% (inactive)
NC(=NCCCC1(c2ccccc2)CCCC1)Nc1ccc(Cl)cc1 | -39.7% (active)
CCOC(=O)n1cc(-c2nonc2-c2cn(C)c3ncccc23)c2ccccc21 | 60.5% (inactive)
OC(c1cc2cc(Cl)c(Cl)cc2c2cc(C(F)(F)F)ccc12)C1CCCCN1 (stereo not given) | -59.9% (active)
COc1cccc(-c2nc(SCC(=O)Nc3ccc(C(=O)/C=C/c4ccc(OC)c(OC)c4)cc3)[nH]c(=O)c2C#N)c1 | 60.6% (inactive)
CN(C)S(=O)(=O)c1cccc(-c2nc3sc4c(c3c(=O)[nH]2)CCCC4)c1 | -48.6% (active)
N#Cc1nnn(-c2ccc(S(N)(=O)=O)cc2)c1NCC(=O)c1ccccc1 | 90.7% (inactive)
COc1nc2c(c(=O)n1C)CN(Cc1ccccc1)C=N2 | 98.7% (inactive)
N=C(N)c1ccc(-c2ccc(-c3ccc4ccccc4c3)s2)s1 | -37.2% (active)
COc1ccc(SC2c3ccc(C)cc3Oc3nc(N)c(C#N)c(N)c32)cc1 (stereo not given) | -28% (active)
O=C1/C(=C/c2ccc(Cl)cc2)SC(=S)N1CCc1ccc(O)cc1 | 102% (inactive)
COc1cc2c(cc1OC)C(Sc1ccc(SC)cc1)c1c(nc(N)c(C#N)c1N)O2 (stereo not given) | -37.4% (active)
O=C(O)COc1ccc(Cl)cc1C1CCCCC1 | 95.4% (inactive)
COc1cc(/C=C/c2cc(/C=C/c3ccc(O)c(OC)c3)n(-c3c(Cl)cccc3Cl)c(=O)n2)ccc1O | 4.12% (active)
CCN=C1C=CC(=C(c2ccc(N)cc2)c2ccc(N(CC)CC)c(C)c2)C=C1 | -17.6% (active)
CNC(=O)c1cc(Oc2ccc(NC(=O)Nc3ccc(Cl)c(SC)c3)c(F)c2)ccn1 | 31.4% (inactive)
Clc1ccc2c(NCCCNc3nc(-n4ccnc4)nc4ccccc34)ccnc2c1 | 58.4% (inactive)
C#CCOc1ccc2ncnc(N3CCN(C(=O)CCl)CC3)c2c1 | 33.4% [8.25 µM] (inactive)
Cn1cc(C(=O)c2nc(-c3c[nH]c4ccc(F)cc34)no2)c2cc(F)ccc21 | 48.1% (inactive)
CN1CCN(c2nc(NCCCNc3ccnc4cc(Cl)ccc34)c3ccccc3n2)CC1 | -25.3% (active)

SMILES | growth
CC(C)C[C@@H](NC(=O)[C@@H](Cc1ccccc1)NC(=O)c1cnccn1)B1Oc2ccc(C[C@H](NC(=O)[C@H](Cc3ccc4c(c3)OB([C@@H](CC(C)C)NC(=O)[C@@H](Cc3ccccc3)NC(=O)c3cnccn3)O4)NC(=O)[C@@H](N)CC3CCC4OB([C@@H](CC(C)C)NC(=O)[C@@H](CC5CCCCC5)NC(=O)C5CNCCN5)OC4C3)C(=O)NCCCC[C@@H]3NC(=O)[C@@H](Cc4ccccc4)NC(=O)[C@H](CC(=O)O)NC(=O)CNC(=O)[C@H](CCCNC(=N)N)NC3=O)cc2O1 (stereo not given in full) | 1.49% (active)
CC(=O)c1cc(C(=O)c2ccc3c(c2)Sc2ccccc2N3)n2ccccc12 | 9.43% (active)
O=C(NCCN1CCOCC1)Nc1ccc(-c2cc3c(Nc4ccc(Oc5cccc(C(F)(F)F)c5)c(Cl)c4)ncnc3s2)cc1 | 4.83% (active)
Fc1ccc2[nH]cc(SSc3c[nH]c4ccc(F)cc34)c2c1 | -29.4% (active)
O=C1Nc2cc(-c3ccc(O)cc3)ccc2/C1=C/c1ccc[nH]1 | 5.01% (active)
COC(=O)c1ccc2oc(NC(=O)c3ccc(Nc4ccc([N+](=O)[O-])cc4C)c([N+](=O)[O-])c3)nc2c1 | 111% (inactive)
COc1cc(Nc2cc(C)nc(N3CCN(c4ccnc5cc(Cl)ccc45)CC3)n2)cc(OC)c1 | -4.09% (active)
CC/C=C\C[C@H](O)C/C=C1/C(=O)C=C[C@@]1(C)C/C=C\CCCC(=O)OC | 103% (inactive)
CC1CCNC(C)C1 (stereo not given) | 105% (inactive)
O=c1cc(CSc2nnc(-c3ccc(F)cc3)o2)c2ccc3ccccc3c2o1 | 94.1% (inactive)
Cc1cc(C)nc(SC2=C(Nc3cccc(Cl)c3C)C(=O)N(Cc3ccccc3)C2=O)n1 | 31.8% [30 µM] (inactive)
O=c1ccccc(-c2ccc(-c3ccco3)cc2)c1O | 10% (inactive)
C=C1C(=O)O[C@H]2[C@H]1CC/C(COC(=O)c1cc3cc(OC)ccc3[nH]1)=C\CC[C@@]1(C)O[C@@H]21 | -21.1% (active)
CC(C)(C)c1cc(C(C)(C)C)cc(S(=O)(=O)Nc2cc3ccccc3cc2C(=O)NCCN)c1 | -32.1% (active)
C#CC(F)(F)[C@]1(O)CC[C@H]2[C@@H]3CCC4=CC(=O)CCC4=C3[C@@H](c3ccc(C(C)=O)cc3)C[C@@]21C | 7.36% (active)
O=C(C(=O)c1ccc2c(c1)OCO2)c1ccc2c(c1)OCO2 | 106% (inactive)
O=[N+]([O-])c1ccc2c(c1)Cc1cc(F)ccc1-2 | 103% (inactive)
COc1cccc(C2=NN3C(C2)c2cc(Br)cc(OC)c2OC32CCN(Cc3ccccc3)CC2)c1 (stereo not given) | 111% (inactive)
COc1ccc2cc(-c3nn(-c4ccc(C(=O)O)cc4)cc3CO)ccc2c1 | 90.8% (inactive)
NC1=C(Cl)C(=O)c2ccc(S(N)(=O)=O)cc2C1=O | 2.63% (active)
